The whole screen tested about 5,500 compounds, of which about 2,000 (36%) were called active. Not shown: some 18% with an inconclusive outcome. No stated cut-off is given here; in the data, active means normalized growth mostly below about 0.91 (no sharp cut-off); inconclusive means no clear call, values can overlap the other calls; inactive means mostly above about 0.92. Some of the results follow.
Assay: chemical genetic growth profiling, strain panel (AID 1159580);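 further: tested at 20 µM; growth read once vehicle control cultures reached saturation at 30 °C; 1 = growth at the plate median or of vehicle wells; lower values mean less growth of the strain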
Settings: S. cerevisiae deletion strains, growth OD

Measured: normalized growth

O=C(O)CC[C@@H](C(=O)O)N1C(=O)c2ccccc2C1=O
inactive: locus YAL040C, strain CLN3, active compounds read low 0.987 | locus YCL061C, strain MRC1 (second series), active compounds read low 1.01 | locus YDR150W, strain NUM1, active compounds read low 1 | locus YDR363W, strain ESC2, active compounds read low 0.987 | locus YER002W, strain NOP16, active compounds read low 0.975 | locus YGR229C, strain SMI1, active compounds read low 1 | locus YNL175C, strain NOP13, active compounds read low 0.973 | locus YNL197C, strain WHI3, active compounds read low 0.976 | locus YNL224C, strain SQS1, active compounds read low 0.991 | locus YOR083W, strain WHI5 (second series), active compounds read low 1.06
